Laboratory results as given in PubChem BioAssay AID1159580 (chemical genetic matrix, 2015).
Where “and” joins values, the source holds several entries; their conditions need not be identical. Equal values may be shown once. Among all 5,500 compounds or so, about 2,000 (36%) were called active. About 18% were inconclusive and are not listed. Rule as the data show it: active = normalized growth mostly below about 0.91 (no sharp cut-off); inconclusive = no clear call, values can overlap the other calls; inactive = mostly above about 0.92. The list shows a part of the results.

Assay: chemical genetic growth profiling, strain panel (AID 1159580);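 also: tested at 20 µM; growth read once vehicle control cultures reached saturation at 30 °C; 1 = growth at the plate median or of vehicle wells; lower values mean less growth of the strain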
Conditions: S. cerevisiae deletion strains, growth OD

Measured: normalized growth

CC(=O)OC1CCC23C(=O)OC45CCC(C6=CC(=O)OC6)C4(C)CCC2C5CCC3(O)C1 (centres undefined)
inactive: locus YAL021C, strain ccr4, stronger effect = lower value 1 | locus YAL026C, strain drs2, stronger effect = lower value 0.979 | locus YAL030W, strain snc1, stronger effect = lower value 0.996 | locus YBL061C, strain skt5, stronger effect = lower value 0.975 | locus YBR009C, strain hhf1, stronger effect = lower value 0.998 | locus YBR021W, strain FUR4, stronger effect = lower value 1 | locus YBR023C, strain chs3, stronger effect = lower value 0.991 | locus YBR171W, strain sec66, stronger effect = lower value 0.953 | locus YBR229C, strain ROT2, stronger effect = lower value 1.01 | locus YBR231C, strain swc5, stronger effect = lower value 0.987 | locus YBR279W, strain paf1, stronger effect = lower value 1.01 | locus YCL011C, strain gbp2, stronger effect = lower value 1 | locus YCL016C, strain dcc1, stronger effect = lower value 1.04 | locus YCL029C, strain bik1, stronger effect = lower value 1.02 | locus YCL061C, strain MRC1, stronger effect = lower value 0.997 | locus YCL069W, strain vba3, stronger effect = lower value 0.979 | locus YCR088W, strain abp1, stronger effect = lower value 0.986 | locus YDL005C, strain med2, stronger effect = lower value 0.98 | locus YDL035C, strain GPR1, stronger effect = lower value 1.05 | locus YDL040C, strain nat1, stronger effect = lower value 0.99 | locus YDL074C, strain BRE1, stronger effect = lower value 1.1 | locus YDL101C, strain DUN1, stronger effect = lower value 1.01 | locus YDL185W, strain tfp1, stronger effect = lower value 0.992 | locus YDL192W, strain arf1, stronger effect = lower value 1.03 | locus YDR001C, strain nth1, stronger effect = lower value 0.991 | locus YDR069C, strain doa4, stronger effect = lower value 0.963 | locus YDR101C, strain arx1, stronger effect = lower value 1 | locus YDR137W, strain rgp1, stronger effect = lower value 1.03 | locus YDR159W, strain sac3, stronger effect = lower value 0.961 | locus YDR162C, strain NBP2, stronger effect = lower value 1.03 | locus YDR195W, strain ref2 0.943 | locus YDR297W, strain sur2, stronger effect = lower value 0.987 | locus YDR318W, strain mcm21, stronger effect = lower value 1.02 | locus YDR334W, strain swr1, stronger effect = lower value 0.959 | locus YDR335W, strain msn5, stronger effect = lower value 0.992 | locus YDR388W, stronger effect = lower value 0.998 | locus YDR392W, strain spt3, stronger effect = lower value 0.962 | locus YDR502C, strain sam2, stronger effect = lower value 1.02 | locus YEL003W, strain gim4, stronger effect = lower value 0.988 | locus YEL037C, strain rad23, stronger effect = lower value 0.97 | locus YEL061C, strain CIN8 (second series), stronger effect = lower value 0.981 | locus YER015W, strain faa2, stronger effect = lower value 0.977 | locus YER016W, strain bim1, stronger effect = lower value 0.994 | locus YER110C, stronger effect = lower value 0.997 | locus YER111C, strain swi4, stronger effect = lower value 0.95 | locus YER155C, strain BEM2 (second series), stronger effect = lower value 0.968 | locus YER155C, strain BEM2, stronger effect = lower value 1 | locus YER167W, strain BCK2, stronger effect = lower value 1.01 | locus YFR010W, strain ubp6, stronger effect = lower value 0.959 | locus YGL078C, strain dbp3, stronger effect = lower value 1 | locus YGL086W, strain mad1, stronger effect = lower value 1 | locus YGL167C, strain pmr1, stronger effect = lower value 0.978 | locus YGL173C, strain kem1, stronger effect = lower value 0.972 | locus YGL227W, strain vid30, stronger effect = lower value 0.994 | locus YGL240W, strain doc1, stronger effect = lower value 0.973 | locus YGL248W, strain PDE1, stronger effect = lower value 1.06 | locus YGL253W, strain hxk2, stronger effect = lower value 0.98 | locus YGR135W, strain pre9, stronger effect = lower value 0.997 | locus YGR252W, strain gcn5, stronger effect = lower value 1 | locus YHR013C, strain ard1, stronger effect = lower value 0.994 | locus YHR027C, strain rpn1, stronger effect = lower value 0.971 | locus YHR030C, strain SLT2, stronger effect = lower value 1.02 and 0.956 | locus YHR079C, strain IRE1 (second series), stronger effect = lower value 0.994 | locus YHR079C, strain IRE1, stronger effect = lower value 0.984 | locus YHR094C, strain hxt1, stronger effect = lower value 1 | locus YHR129C, strain ARP1, stronger effect = lower value 1.02 | locus YHR142W, strain chs7, stronger effect = lower value 1.02 | locus YHR200W, strain rpn10, stronger effect = lower value 1.01 | locus YIL066C, strain RNR3, stronger effect = lower value 1.03 | locus YIL073C, strain SPO22, stronger effect = lower value 1.11 | locus YIL125W, strain kgd1, stronger effect = lower value 1.02 | locus YIR030C, strain dcg1, stronger effect = lower value 1 | locus YJL092W, strain hpr5, stronger effect = lower value 0.971 | locus YJL095W, strain BCK1 (second series), stronger effect = lower value 0.96 | locus YJL095W, strain BCK1, stronger effect = lower value 1.08 and 0.965 | locus YJL115W, strain asf1, stronger effect = lower value 0.979 | locus YJL129C, strain trk1, stronger effect = lower value 0.973 | locus YJL134W, strain LCB3, stronger effect = lower value 1.01 | locus YJL154C, strain vps35, stronger effect = lower value 0.988 | locus YJL164C, strain tpk1, stronger effect = lower value 1.04 | locus YJL166W, strain qcr8, stronger effect = lower value 0.977 | locus YJL168C, strain set2, stronger effect = lower value 1.01 | locus YJL187C, strain SWE1 (second series), stronger effect = lower value 1.02 | locus YJR043C, strain POL32, stronger effect = lower value 1.05 | locus YJR066W, strain TOR1, stronger effect = lower value 0.883 | locus YKL009W, strain mrt4, stronger effect = lower value 1.02 | locus YKL068W, stronger effect = lower value 1.01 | locus YKL085W, strain MDH1 (second series), stronger effect = lower value 1 | locus YKL085W, strain MDH1, stronger effect = lower value 1 | locus YKL160W, strain elf1, stronger effect = lower value 1.06 | locus YKR001C, strain vps1, stronger effect = lower value 1.02 | locus YKR026C, strain gcn3, stronger effect = lower value 0.976 | locus YKR091W, strain srl3, stronger effect = lower value 0.994 | locus YLL001W, strain dnm1, stronger effect = lower value 1.01 | locus YLL026W, stronger effect = lower value 0.996 | locus YLL041C, strain sdh2, stronger effect = lower value 0.966 | locus YLR027C, strain aat2, stronger effect = lower value 0.988 | locus YLR039C, strain RIC1, stronger effect = lower value 1.23 | locus YLR058C, strain SHM2, stronger effect = lower value 1.02 | locus YLR102C, strain apc9, stronger effect = lower value 0.994 | locus YLR113W, strain HOG1, stronger effect = lower value 1.01 | locus YLR221C, strain rsa3, stronger effect = lower value 0.981 | locus YLR258W, strain gsy2, stronger effect = lower value 1 | locus YLR262C, strain YPT6 (second series), stronger effect = lower value 1.01 | locus YLR268W, strain sec22, stronger effect = lower value 1.02 | locus YLR320W, strain mms22, stronger effect = lower value 0.988 | locus YLR342W, strain FKS1 (second series), stronger effect = lower value 1.06 | locus YLR342W, strain FKS1, stronger effect = lower value 0.995 | locus YLR357W, strain rsc2, stronger effect = lower value 0.973 | locus YLR370C, strain arc18, stronger effect = lower value 0.986 | locus YLR371W, strain rom2, stronger effect = lower value 1.02 | locus YLR384C, strain iki3, stronger effect = lower value 0.997 | locus YLR418C, strain cdc73, stronger effect = lower value 1.06 | locus YML016C, strain PPZ1, stronger effect = lower value 1.01 | locus YML032C, strain rad52, stronger effect = lower value 1.01 | locus YML120C, strain ndi1, stronger effect = lower value 1.01 | locus YML124C, strain tub3, stronger effect = lower value 1.01 | locus YMR058W, strain fet3, stronger effect = lower value 0.988 | locus YMR078C, strain ctf18, stronger effect = lower value 1.01 | locus YMR125W, strain sto1, stronger effect = lower value 0.992 | locus YMR129W, stronger effect = lower value 0.986 | locus YMR205C, strain PFK2, stronger effect = lower value 1.01 | locus YMR223W, strain ubp8, stronger effect = lower value 1 | locus YMR231W, strain pep5, stronger effect = lower value 0.97 | locus YMR263W, strain SAP30, stronger effect = lower value 1.01 | locus YMR307W, strain GAS1, stronger effect = lower value 1.16 | locus YNL067W, strain RPL9B, stronger effect = lower value 0.999 | locus YNL071W, strain lat1, stronger effect = lower value 0.994 | locus YNL183C, strain NPR1, stronger effect = lower value 0.922 | locus YNL209W, strain ssb2, stronger effect = lower value 0.996 | locus YNL233W, strain BNI4, stronger effect = lower value 1.05 | locus YNL248C, strain rpa49, stronger effect = lower value 0.989 | locus YNL250W, strain rad50, stronger effect = lower value 1.03 | locus YNL271C, strain bni1, stronger effect = lower value 1.02 | locus YNL298W, strain CLA4, stronger effect = lower value 1.01 | locus YNL307C, strain MCK1, stronger effect = lower value 1.02 | locus YNL322C, strain KRE1 (second series), stronger effect = lower value 0.987 | locus YNR049C, strain mso1, stronger effect = lower value 0.967 | locus YNR052C, strain pop2, stronger effect = lower value 0.996 | locus YOL006C, strain TOP1, stronger effect = lower value 1.28 | locus YOL012C, strain htz1 0.952 | locus YOL147C, strain pex11, stronger effect = lower value 1.02 | locus YOR001W, strain rrp6, stronger effect = lower value 0.929 | locus YOR061W, strain CKA2, stronger effect = lower value 1.02 | locus YOR069W, strain VPS5, stronger effect = lower value 1 | locus YOR070C, strain gyp1, stronger effect = lower value 0.982 | locus YOR080W, strain dia2, stronger effect = lower value 0.98 | locus YOR083W, strain WHI5, stronger effect = lower value 1.06 | locus YOR106W, strain vam3, stronger effect = lower value 1.05 | locus YOR136W, strain idh2, stronger effect = lower value 0.997 | locus YOR144C, strain elg1, stronger effect = lower value 1 | locus YOR184W, strain ser1, stronger effect = lower value 1.02 | locus YOR231W, strain MKK1, stronger effect = lower value 0.976 | locus YOR265W, strain rbl2, stronger effect = lower value 0.996 | locus YOR270C, strain vph1, stronger effect = lower value 1 | locus YOR290C, strain snf2, stronger effect = lower value 1.02 | locus YOR316C, strain cot1, stronger effect = lower value 1.02 | locus YPL051W, strain arl3, stronger effect = lower value 0.967 | locus YPL055C, strain LGE1, stronger effect = lower value 1.09 | locus YPL078C, strain atp4, stronger effect = lower value 1.06 | locus YPL106C, strain sse1, stronger effect = lower value 1 | locus YPL240C, strain hsp82, stronger effect = lower value 0.979 | locus YPL241C, strain CIN2, stronger effect = lower value 1.02 | locus YPL256C, strain CLN2, stronger effect = lower value 0.975 | locus YPR119W, strain clb2, stronger effect = lower value 0.999 | locus YPR141C, strain kar3, stronger effect = lower value 0.997 | locus YPR163C, strain tif3, stronger effect = lower value 1.01 | locus YPR167C, strain met16, stronger effect = lower value 1.02 | strain wtn01, stronger effect = lower value 1
